Reference: PubChem BioAssay (EPA / NIEHS)
Calls of active or inactive are those of the source. The calls were made as follows: active = hit-call score of the fitted dose curve at least 0.9, where 1 is the maximum; inactive = score below 0.9.

Columns and labels:
[1] = read-out: Interleukin-1 alpha (IL1a), IL1A (gene 3552); assay: BSK_KF3CT_IL1a: BioMAP Diversity Plus: KF3CT Assay for Interleukin-1 alpha (IL1a) Biomarker Activity (AID 2283070); settings: primary human keratinocytes with fibroblasts; actives raise or lower the signal
In short: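 IL-1a was detected by ELISA 24 h after chemical treatment of a co-culture of human skin keratinocytes and foreskin fibroblasts. Gain or loss of signal was fitted against the DMSO baseline.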

[2] = read-out: C-C motif chemokine 2 (Homo sapiens) (UniProt P13500); assay: BSK_KF3CT_MCP1: BioMAP Diversity Plus: KF3CT Assay for Monocyte Chemoattractant Protein 1 (MCP1/CCL2) Biomarker Activity (AID 2283073); settings: primary human keratinocytes with fibroblasts; actives raise or lower the signal
In short: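 KF3CT skin co-culture (keratinocytes/foreskin fibroblasts), 24 h post-dose; MCP-1 by ELISA; gain/loss of signal fit bidirectionally vs DMSO baseline.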

[3] = read-out: Matrix Metallopeptidase 9 (MMP9), MMP9 (gene 4318); assay: BSK_KF3CT_MMP9: BioMAP Diversity Plus: KF3CT Assay for Matrix Metallopeptidase 9 (MMP9) Biomarker Activity (AID 2283074); settings: primary human keratinocytes with fibroblasts; actives raise or lower the signal;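 as to AC50: MMP9 protein level quantified by ELISA in the co-culture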
In short: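 MMP-9 quantified by ELISA after 24 h chemical treatment of primary human skin keratinocyte/fibroblast co-cultures; gain or loss fitted against DMSO, with parallel SRB staining (0.1% SRB, 560 nm) for overt cytotoxicity.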

[4] = read-out: urokinase plasminogen activator (uPA), PLAU (gene 5328); assay: BSK_KF3CT_uPA: BioMAP Diversity Plus: KF3CT Assay for urokinase plasminogen activator (uPA) Biomarker Activity (AID 2283075); settings: primary human keratinocytes with fibroblasts; actives raise or lower the signal
In short: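 ELISA read-out of uPA 24 h after dosing human skin keratinocytes co-cultured with foreskin fibroblasts. Signal change fitted both ways relative to DMSO; sulforhodamine B on parallel cultures marks overt cytotoxicity.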

CD40, CD40 (gene 958) [5] = assay: BSK_LPS_CD40: BioMAP Diversity Plus: LPS Assay for CD40 Biomarker Activity (AID 2283076); settings: primary human HUVEC with PBMC; actives raise or lower the signal
In short: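 ELISA readout of CD40 in HUVEC/PBMC co-culture (BSK_LPS system), 24 h post-dosing; bidirectional curve fit, DMSO baseline; parallel SRB total-protein staining for cytotoxicity.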

[6] = read-out: E-selectin (Homo sapiens) (UniProt P16581); assay: BSK_LPS_Eselectin: BioMAP Diversity Plus: LPS Assay for Eselectin Biomarker Activity (AID 2283077); settings: primary human HUVEC with PBMC; actives raise or lower the signal
In short: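 ELISA readout of E-selectin, 24 h post-dose, HUVEC + PBMC co-culture (LPS system). Gain or loss of signal vs DMSO baseline, bidirectional fit.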

[7] = read-out: Interleukin-8 (IL8), CXCL8 (gene 3576); assay: BSK_LPS_IL8: BioMAP Diversity Plus: LPS Assay for Interleukin-8 (IL8) Biomarker Activity (AID 2283078); settings: primary human HUVEC with PBMC; actives raise or lower the signal
In short: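 HUVEC + PBMC co-culture, LPS-activated; test chemicals dosed, IL-8 read by ELISA at 24 h. Bidirectional curve fit vs DMSO baseline (gain or loss of signal).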

[8] = BSK_LPS_SRB: Viability Assessment in the BioMAP Diversity Plus: LPS Assay (AID 2283079); settings: primary human HUVEC with PBMC;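 also: total protein by sulforhodamine B absorbance as a cytotoxicity measure; measured one day after compound addition; fitted in both directions against DMSO so loss or gain of signal counts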
In short: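 HUVEC + PBMC co-culture, LPS-stimulated; compound 24 h. 10% TCA fix, 0.1% SRB stain, A560. Bidirectional fit vs DMSO.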

[9] = read-out: Interleukin-1 alpha (IL1a), IL1A (gene 3552); assay: BSK_LPS_IL1a: BioMAP Diversity Plus: LPS Assay for Interleukin-1 alpha (IL1a) Biomarker Activity (AID 2283080); settings: primary human HUVEC with PBMC; actives raise or lower the signal
In short: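 HUVEC/PBMC co-culture, LPS system; 24 h after dosing; IL-1a by ELISA; gain or loss of signal fitted bidirectionally vs DMSO baseline.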

[10] = read-out: Monocyte Chemoattractant Protein-1 (MCP1), CCL2 (gene 6347); assay: BSK_LPS_MCP1: BioMAP Diversity Plus: LPS Assay for Monocyte Chemoattractant Protein-1 (MCP1) Biomarker Activity (AID 2283081); settings: primary human HUVEC with PBMC; actives raise or lower the signal;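 as to AC50: secreted MCP-1 protein quantified by ELISA in culture supernatant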
In short: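 ELISA read-out of MCP-1 after 24 h chemical dosing of a human umbilical vein endothelial cell/peripheral blood mononuclear cell co-culture stimulated with LPS. Gain or loss of signal fitted relative to DMSO controls.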

[11] = BSK_LPS_PGE2: BioMAP Diversity Plus: LPS Assay for Prostaglandin E2 (PGE2) Biomarker Activity (AID 2283082); settings: primary human HUVEC with PBMC; actives raise or lower the signal;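 as to AC50: secreted prostaglandin E2 measured by ELISA in LPS-stimulated co-culture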
In short: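 Compounds were added to the LPS co-culture of endothelium and PBMC, and PGE2 was measured by ELISA after 24 h. Responses in either direction were fitted with DMSO as baseline.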

[12] = read-out: Macrophage colony-stimulating factor (MCSF), CSF1 (gene 1435); assay: BSK_LPS_MCSF: BioMAP Diversity Plus: LPS Assay for Macrophage colony-stimulating factor (MCSF) Biomarker Activity (AID 2283083); settings: primary human HUVEC with PBMC; actives raise or lower the signal
In short: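 HUVEC + PBMC co-culture (human primary), 24 h post-dose; M-CSF by ELISA; gain/loss of signal fitted bidirectionally vs DMSO baseline.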

[13] = read-out: Tissue Factor, F3 (gene 2152); assay: BSK_LPS_TissueFactor: BioMAP Diversity Plus: LPS Assay for Tissue Factor Biomarker Activity (AID 2283084); settings: primary human HUVEC with PBMC; actives raise or lower the signal
In short: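 HUVEC/PBMC co-culture, LPS-activated; CD142 ELISA read 24 h post-dose; bidirectional curve fit vs DMSO negative control.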

[14] = read-out: Tumor necrosis factor (Homo sapiens) (UniProt P01375); assay: BSK_LPS_TNFa: BioMAP Diversity Plus: LPS Assay for Tumour Necrosis Factor alpha (TNFa) Biomarker Activity (AID 2283085); settings: primary human HUVEC with PBMC; actives raise or lower the signal;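 as to AC50: TNFa protein level quantified by ELISA in the co-culture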
In short: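 Cells (umbilical vein endothelium plus peripheral blood mononuclear cells) were dosed with chemical, incubated 24 h, then TNFa was quantified by ELISA; values derive from bidirectional fitting with DMSO as baseline.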

[15] = read-out: Vascular cell adhesion molecule 1 (VCAM1), VCAM1 (gene 7412); assay: BSK_LPS_VCAM1: BioMAP Diversity Plus: LPS Assay for Vascular cell adhesion molecule 1 (VCAM1) Biomarker Activity (AID 2283086); settings: primary human HUVEC with PBMC; actives raise or lower the signal
In short: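 Cells are dosed in an LPS-stimulated endothelial/mononuclear co-culture and, after 24 h, VCAM-1 is quantified by ELISA. Activity in either direction is fitted relative to the DMSO negative control.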

CD38, CD38 (gene 952) = assay: BSK_SAg_CD38: BioMAP Diversity Plus: SAg Assay for CD38 Biomarker Activity (AID 2283087); settings: primary human HUVEC with PBMC; actives raise or lower the signal
In short: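 CD38 quantified by ELISA (fluorescence) in a superantigen-activated endothelial cell–PBMC co-culture at 24 h post-dose. Activity fitted in both directions relative to DMSO; parallel SRB and Alamar Blue cytotoxicity read-outs.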

CD40, CD40 (gene 958) [16] = assay: BSK_SAg_CD40: BioMAP Diversity Plus: SAg Assay for CD40 Biomarker Activity (AID 2283088); settings: primary human HUVEC with PBMC; actives raise or lower the signal
In short: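 HUVEC/PBMC co-culture, 24 h post-dose; CD40 by ELISA, fluorescence intensity; bidirectional fit vs DMSO negative control.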

CD69, CD69 (gene 969) = assay: BSK_SAg_CD69: BioMAP Diversity Plus: SAg Assay for CD69 Biomarker Activity (AID 2283089); settings: primary human HUVEC with PBMC; actives raise or lower the signal;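 as to AC50: cell surface CD69 protein quantified by ELISA with fluorescence detection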
In short: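 Primary human vascular co-culture (umbilical vein endothelium with peripheral blood mononuclear cells) exposed to test chemical for 24 h. CD69 levels quantified by fluorescence ELISA; DMSO served as negative control for bidirectional fitting.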

[17] = read-out: Transforming growth factor beta 1 (TGFb1), TGFB1 (gene 7040); assay: BSK_KF3CT_TGFb1: BioMAP Diversity Plus: KF3CT Assay for Transforming growth factor beta 1 (TGFb1) Biomarker Activity (AID 2283072); settings: primary human keratinocytes with fibroblasts; actives raise or lower the signal
In short: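 KF3CT co-culture (keratinocytes + fibroblasts), 24 h exposure → TGF-b1 ELISA → bidirectional fit, DMSO = baseline. Parallel SRB total-protein staining (0.1% SRB, 10% TCA fixation, 560 nm) for cytotoxicity.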

Measured: AC50

Tumor necrosis factor (Homo sapiens), sequence (P01375 whole entry, looked up): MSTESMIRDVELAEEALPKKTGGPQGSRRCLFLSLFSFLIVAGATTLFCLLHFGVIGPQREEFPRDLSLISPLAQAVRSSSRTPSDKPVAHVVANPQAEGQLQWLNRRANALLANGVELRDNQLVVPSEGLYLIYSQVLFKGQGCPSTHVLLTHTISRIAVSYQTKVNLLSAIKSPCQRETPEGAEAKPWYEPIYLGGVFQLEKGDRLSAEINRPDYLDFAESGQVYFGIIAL
E-selectin (Homo sapiens), sequence (P16581 whole entry, looked up): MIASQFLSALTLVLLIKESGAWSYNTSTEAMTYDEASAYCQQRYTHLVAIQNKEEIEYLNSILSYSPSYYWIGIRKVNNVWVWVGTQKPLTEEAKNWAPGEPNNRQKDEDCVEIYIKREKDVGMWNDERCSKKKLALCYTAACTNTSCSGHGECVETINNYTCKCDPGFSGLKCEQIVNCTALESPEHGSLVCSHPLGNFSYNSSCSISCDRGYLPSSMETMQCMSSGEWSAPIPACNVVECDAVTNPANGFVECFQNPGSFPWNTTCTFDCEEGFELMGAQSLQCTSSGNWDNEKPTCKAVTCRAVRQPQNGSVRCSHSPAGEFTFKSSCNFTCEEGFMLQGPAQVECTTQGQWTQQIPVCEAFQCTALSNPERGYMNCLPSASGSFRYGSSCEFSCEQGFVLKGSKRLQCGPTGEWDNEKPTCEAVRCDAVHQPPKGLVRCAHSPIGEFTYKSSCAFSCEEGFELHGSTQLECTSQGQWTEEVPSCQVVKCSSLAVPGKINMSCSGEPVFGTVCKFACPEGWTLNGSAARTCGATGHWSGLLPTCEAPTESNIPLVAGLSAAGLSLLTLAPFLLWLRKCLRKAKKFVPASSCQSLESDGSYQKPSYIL

COP(=O)(CCC(=O)NCO)OC
not listed: [17]
inactive: all other assays above

Cc1ccc([N+](=O)[O-])cc1C
not listed: [6]
inactive: all other assays above

CCCN(CCC)c1c([N+](=O)[O-])cc(C(C)C)cc1[N+](=O)[O-]
inactive: [1] | [17] | [2] | [4] | [11] | [13]
active: [3] 14.6 µM | CD40, CD40 (gene 958) [5] 31 µM | [6] 30.8 µM | [7] 31.9 µM | [8] 31.2 µM | [9] 31.5 µM | [10] 31.3 µM | [12] 26.2 µM | [14] 35.9 µM | [15] 26.1 µM | CD38, CD38 (gene 952) 28.6 µM | CD40, CD40 (gene 958) [16] 30.1 µM | CD69, CD69 (gene 969) 33.5 µM

CCCCCCCc1ccc(O)cc1
active: [1] 30.4 µM | [17] 31.7 µM | [2] 29.6 µM | [3] 30.5 µM | CD40, CD40 (gene 958) [5] 30.9 µM | [6] 35.8 µM | [7] 35.1 µM | [8] 37.2 µM | [9] 31.2 µM | [10] 36.5 µM | [11] 2.95 µM | [12] 32 µM | [13] 38.1 µM | [14] 30.8 µM | [15] 36.2 µM | CD38, CD38 (gene 952) 35.7 µM | CD40, CD40 (gene 958) [16] 35.6 µM

O=C(O)C(F)(F)OC(F)(F)C(F)(F)OC(F)(F)C(=O)O
not listed: [6] | CD69, CD69 (gene 969) | [17]
inactive: all other assays above

CCCCN(CCCC)N=O
not listed: [6]
inactive: all other assays above

O=c1ssc(Cl)c1Cl
active: [1] 3.02 µM | [17] 20 µM | [2] 2.98 µM | [3] 5.92 µM | [4] 5.59 µM | CD40, CD40 (gene 958) [5] 3.38 µM | [6] 6.46 µM | [7] 7.38 µM | [8] 5.34 µM | [9] 4.19 µM | [10] 6.46 µM | [11] 2.22 µM | [12] 4.28 µM | [13] 8.4 µM | [15] 6.59 µM | CD38, CD38 (gene 952) 4.94 µM | CD40, CD40 (gene 958) [16] 5.44 µM | CD69, CD69 (gene 969) 6.02 µM
inactive: [14]
